The record followed here is PubChem BioAssay (NCI).

Assay [1] can be described thus: NCI Yeast Anticancer Drug Screen. Data for the rad50 strain (AID 155).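 Also: 0% = growth of vehicle-only cultures of the same strain.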 Particulars: S. cerevisiae rad50 strain growth inhibition, stronger effect = higher value. The gist of the method: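 Readout: growth inhibition relative to vehicle-treated cultures. Compound exposure was carried out in a genetically defined yeast strain deficient in DNA damage repair.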
Assay [2] is described as follows: NCI Yeast Anticancer Drug Screen. Data for the mec2-1 strain (AID 157). Particulars: S. cerevisiae mec2-1 strain, stronger effect = higher value. In a few lines: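 Vehicle-treated cultures served as reference for growth inhibition of compound-exposed mec2-1 yeast.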
A short description of assay [3]: NCI Yeast Anticancer Drug Screen. Data for the sgs1 mgt1 strain (AID 161).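 Also: 0% = growth of cultures given vehicle only.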 Particulars: S. cerevisiae sgs1 mgt1 strain, stronger effect = higher value. The gist of the method: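 Mutant yeast exposed to compound; growth scored against vehicle-only wells.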
Assay [4] in a line: NCI Yeast Anticancer Drug Screen. Data for the cln2 rad14 strain (AID 165).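 Also: 0% = growth equal to vehicle treated cultures.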 Particulars: S. cerevisiae cln2 rad14 strain, stronger effect = higher value. In a few lines:
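Each compound was tested on cln2 rad14 yeast. Inhibition of growth was calculated against vehicle-exposed controls.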

Assay [5] is described as follows: NCI Yeast Anticancer Drug Screen. Data for the bub3 strain (AID 167). Particulars: S. cerevisiae bub3 mutant strain, stronger effect = higher value. In a few lines: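 Readout: yeast growth inhibition, expressed relative to vehicle-only wells. The test organism is a mutant strain from a panel with lesions in DNA repair or checkpoint genes.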
A short description of assay [6]: NCI Yeast Anticancer Drug Screen. Data for the mlh1 rad18 strain (AID 175). Particulars: S. cerevisiae mlh1 rad18 strain growth inhibition, stronger effect = higher value. In a few lines:
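Vehicle-treated cultures served as the reference for growth inhibition in a yeast strain carrying DNA damage repair alterations exposed to each compound.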

The mark [7] stands for this setting: at 5.0 µM (retest, dose inferred, filed as 0.5).
The mark [8] stands for this setting: at 50.0 µM (retest, dose inferred, filed as 5.0).

This is part of a sample that, as a whole, favours compounds with a hit. Of some 79,000 tested, about 15% had one in any assay. A number with no mark means an inactive call. The source made the active and inactive calls. Rule as the data show it: active = growth inhibition above about 70%; inactive = the rest.

As for `O=[N+]([O-])c1ccc2c(c1)/C(=N/O)c1ccccc1-2`, the growth inhibition was 21% in assay [1] (setting [7]); 49% in assay [1] (setting [8]); 88.3% (active) in assay [1] (at 50.0 µM); 0% in assay [2] (setting [7]); 7% in assay [2] (setting [8]); 28.4% in assay [2] (at 50.0 µM). For the same molecule, the growth inhibition in assay [3] (setting [7]) is 4%; in assay [3] (setting [8]), 20%; in assay [3] (at 50.0 µM) it was 70%; in assay [4] (setting [7]) it was -10%; in assay [4] (setting [8]), 4%; in assay [4] (at 50.0 µM), 46.2%. Also, the growth inhibition in assay [5] (setting [7]) was 8%; in assay [5] (setting [8]), 29%; in assay [5] (at 50.0 µM), 18.8%; in assay [6] (setting [7]), 19%; in assay [6] (setting [8]) it was 38%; in assay [6] (at 50.0 µM), 81% (active).

As for `CCO/C=C1N=C(/C=C/c2ccccc2Cl)OC/1=O`, the growth inhibition was -6% in assay [1] (setting [7]); 84% (active) in assay [1] (setting [8]); 65% in assay [1] (at 50.0 µM); 13% in assay [2] (setting [7]); 58% in assay [2] (setting [8]); 45.4% in assay [2] (at 50.0 µM). The growth inhibition is 9% in assay [3] (setting [7]); 52% in assay [3] (setting [8]); 50.2% in assay [3] (at 50.0 µM); 9% in assay [4] (setting [7]); 81% (active) in assay [4] (setting [8]); 20.2% in assay [4] (at 50.0 µM). The growth inhibition in assay [5] (setting [7]) was 13%; in assay [5] (setting [8]), 81% (active); in assay [5] (at 50.0 µM), 36.9%; in assay [6] (setting [7]), -2%; in assay [6] (setting [8]), 86% (active); in assay [6] (at 50.0 µM), 71.7% (active).

As to `Cc1ccc(S(=O)(=O)Nc2ccccc2C=O)cc1`, the growth inhibition in assay [1] (setting [7]) was 17%; in assay [1] (setting [8]), 54%; in assay [1] (at 50.0 µM) it was 99% (active); in assay [2] (setting [7]), 19%; in assay [2] (setting [8]), 69%; in assay [2] (at 50.0 µM), 99.3% (active). The growth inhibition in assay [3] (setting [7]) was 16%; in assay [3] (setting [8]) it was 63%; in assay [3] (at 50.0 µM) it was 99% (active); in assay [4] (setting [7]), 1%; in assay [4] (setting [8]) it was 50%; in assay [4] (at 50.0 µM), 99% (active). Moreover, the growth inhibition was 4% in assay [5] (setting [7]); 49% in assay [5] (setting [8]); 98.8% (active) in assay [5] (at 50.0 µM); 14% in assay [6] (setting [7]); 84% (active) in assay [6] (setting [8]); 99.1% (active) in assay [6] (at 50.0 µM).

As for `O=[N+]([O-])c1ccc2c(c1)Cc1cc(Cl)ccc1-2`, the growth inhibition was 7% in assay [1] (setting [7]); 6% in assay [1] (setting [8]); 14.1% in assay [1] (at 50.0 µM); 2% in assay [2] (setting [7]); 5% in assay [2] (setting [8]); -13.9% in assay [2] (at 50.0 µM). The growth inhibition in assay [3] (setting [7]) is 1%; in assay [3] (setting [8]) it was -2%; in assay [3] (at 50.0 µM) it was -11.4%; in assay [4] (setting [7]), -5%; in assay [4] (setting [8]) it was 3%; in assay [4] (at 50.0 µM) it was 81.4% (active). Moreover, the growth inhibition in assay [5] (setting [7]) was 4%; in assay [5] (setting [8]), 7%; in assay [5] (at 50.0 µM) it was -14.3%; in assay [6] (setting [7]) it was 6%; in assay [6] (setting [8]) it was 5%; in assay [6] (at 50.0 µM) it was 46.1%.

As to `CN1CCN(CC(=O)c2c(-c3ccccc3)[nH]c3ccccc23)CC1`, the growth inhibition in assay [1] (setting [7]) was 68%; in assay [1] (setting [8]), 4%; in assay [1] (at 50.0 µM), 33.2%; in assay [2] (setting [7]) it was 56%; in assay [2] (setting [8]), 1%; in assay [2] (at 50.0 µM), 15.8%. Also, the growth inhibition in assay [3] (setting [7]) was 66%; in assay [3] (setting [8]) it was 7%; in assay [3] (at 50.0 µM), 9.45%; in assay [4] (setting [7]), 50%; in assay [4] (setting [8]), 21%; in assay [4] (at 50.0 µM), 33.1%. The growth inhibition in assay [5] (setting [7]) was 58%; in assay [5] (setting [8]) it was 4%; in assay [5] (at 50.0 µM) it was -9.9%; in assay [6] (setting [7]) it was 80% (active); in assay [6] (setting [8]), 1%; in assay [6] (at 50.0 µM), 8.15%.

Turning to `O=C(O)Cc1cccc2c(=O)c3cccc([N+](=O)[O-])c3[nH]c12`, the growth inhibition is 32% in assay [1] (setting [7]); 87% (active) in assay [1] (setting [8]); 74.6% (active) in assay [1] (at 50.0 µM); 24% in assay [2] (setting [7]); 83% (active) in assay [2] (setting [8]); 58% in assay [2] (at 50.0 µM). Also, the growth inhibition was 24% in assay [3] (setting [7]); 60% in assay [3] (setting [8]); 53.1% in assay [3] (at 50.0 µM); 28% in assay [4] (setting [7]); 79% (active) in assay [4] (setting [8]); 65% in assay [4] (at 50.0 µM). In addition, the growth inhibition in assay [5] (setting [7]) was 22%; in assay [5] (setting [8]) it was 85% (active); in assay [5] (at 50.0 µM), 45.5%; in assay [6] (setting [7]), 28%; in assay [6] (setting [8]) it was 86% (active); in assay [6] (at 50.0 µM) it was 69.8%.

`O=C(Oc1c(Cl)cc(Cl)c(Cl)c1Cl)Oc1c(Cl)cc(Cl)c(Cl)c1Cl`: the growth inhibition in assay [1] (setting [7]) was 4%; in assay [1] (setting [8]) it was 1%; in assay [1] (at 50.0 µM), -1.15%; in assay [2] (setting [7]), 5%; in assay [2] (setting [8]) it was 4%; in assay [2] (at 50.0 µM) it was 15.2%. Further, the growth inhibition in assay [3] (setting [7]) was 6%; in assay [3] (setting [8]) it was -11%; in assay [3] (at 50.0 µM), 0.3%; in assay [4] (setting [7]) it was 6%; in assay [4] (setting [8]), -11%; in assay [4] (at 50.0 µM), 6.85%. Besides, the growth inhibition in assay [5] (setting [7]) was 4%; in assay [5] (setting [8]), 0%; in assay [5] (at 50.0 µM) it was 70% (active); in assay [6] (setting [7]) it was 1%; in assay [6] (setting [8]) it was -1%; in assay [6] (at 50.0 µM), 0.15%.

Turning to `COc1ccc2ccnc(Cc3ccc(OCc4ccccc4)c(OC)c3)c2c1`, the growth inhibition in assay [1] (setting [7]) was 42%; in assay [1] (setting [8]), 42%; in assay [1] (at 50.0 µM), 89.5% (active); in assay [2] (setting [7]), 27%; in assay [2] (setting [8]), 27%; in assay [2] (at 50.0 µM), 87.3% (active). In addition, the growth inhibition in assay [3] (setting [7]) is 28%; in assay [3] (setting [8]), 28%; in assay [3] (at 50.0 µM) it was 89.7% (active); in assay [4] (setting [7]), 12%; in assay [4] (setting [8]), 12%; in assay [4] (at 50.0 µM), 87% (active). For the same molecule, the growth inhibition in assay [5] (setting [7]) was 28%; in assay [5] (setting [8]), 28%; in assay [5] (at 50.0 µM), 86.5% (active); in assay [6] (setting [7]) it was 29%; in assay [6] (setting [8]) it was 29%; in assay [6] (at 50.0 µM), 86% (active).

As to `CCN(CC)C1Oc2cc3c(cc2C(c2ccc(OC)cc2)C1C)OCO3` (stereo not given), the growth inhibition in assay [1] (setting [7]) is 2%; in assay [1] (setting [8]), 96% (active); in assay [1] (at 50.0 µM) it was 82.3% (active); in assay [2] (setting [7]) it was -38%; in assay [2] (setting [8]), 96% (active); in assay [2] (at 50.0 µM), 77.5% (active). Besides, the growth inhibition in assay [3] (setting [7]) is -48%; in assay [3] (setting [8]), 95% (active); in assay [3] (at 50.0 µM), 89.3% (active); in assay [4] (setting [7]) it was 1%; in assay [4] (setting [8]) it was 95% (active); in assay [4] (at 50.0 µM), 81% (active). Moreover, the growth inhibition in assay [5] (setting [7]) was -34%; in assay [5] (setting [8]), 98% (active); in assay [5] (at 50.0 µM), 84.5% (active); in assay [6] (setting [7]), -14%; in assay [6] (setting [8]), 97% (active); in assay [6] (at 50.0 µM), 85.3% (active).

For `CCC(C)N(C(=O)c1ccccc1)c1ccccc1` (stereo not given), the growth inhibition in assay [1] (setting [7]) is -1%; in assay [1] (setting [8]) it was -2%; in assay [1] (at 50.0 µM), 2.8%; in assay [2] (setting [7]), 1%; in assay [2] (setting [8]) it was -1%; in assay [2] (at 50.0 µM), 6.15%. Further, the growth inhibition in assay [3] (setting [7]) is 2%; in assay [3] (setting [8]) it was -3%; in assay [3] (at 50.0 µM) it was -7.35%; in assay [4] (setting [7]), 0%; in assay [4] (setting [8]), 3%; in assay [4] (at 50.0 µM), 39.8%. The growth inhibition in assay [5] (setting [7]) was -3%; in assay [5] (setting [8]), -1%; in assay [5] (at 50.0 µM), -4.45%; in assay [6] (setting [7]) it was -3%; in assay [6] (setting [8]) it was 2%; in assay [6] (at 50.0 µM), -3.65%.
